Assay outcomes as filed in PubChem BioAssay.
PABP1 MLLE inh: inhibitors of PABP1 MLLE–PAM2 peptide binding, primary screen, biochemical, fluorescence polarization, FITC-PAM2, GST-MLLE; actives 0.36% (n = 360,000); inhibition, % at 20 µM; AID 588489, 2011; in the data active means inhibition above about 35%, passing the limit was not always enough;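 further: plate controls were DMSO wells with GST-MLLE for no effect and wells lacking GST-MLLE protein for full effect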
PABP polyA inh: PABP poly(A) RNA binding inhibitors, primary screen, biochemical, fluorescence polarization, uHTS; Polyadenylate-binding protein 1 (Homo sapiens), P11940; calls only at 35 µM; actives 1% (n = 290,000);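 further: calls also rest on retests at 20 µM and on dose response follow-up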
PHOSPHO1 inh: PubChem AID 1565 | actives 1.1% (n = 290,000) | Phosphoethanolamine/phosphocholine phosphatase (Homo sapiens), Q8TCT1 | inhibition, % at 13.3 µM | recombinant PHOSPHO1, absorbance phosphatase assay; in the data active means inhibition above about 60%
eIF4H inh: human eIF4H binding inhibitors, primary screen, translation initiation inhibitor project, biochemical, uHTS, fluorescence polarization; eIF4H fluorescence polarization binding assay; actives 0.94% (n = 290,000); inhibition, % at 35 µM;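 further: calls also rest on retests at 20 µM and on dose response follow-up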
HMGR II inh: inhibitors of E. faecalis class II HMGR, primary screen, biochemical, Enterococcus faecalis; HMG-CoA reductase (Enterococcus faecalis, mvaE); purified E. faecalis HMGR, NADPH absorbance 340 nm kinetic; inhibition, % at 10 µM; actives 0.41% (n = 190,000); AID 1066, 2008;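 active means inhibition above a set limit, the median over all tested compounds plus 3 SD, cut at about 9.5% in these data; inconclusive means no clear call, values can overlap the other calls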;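 further: enzyme runs in reverse so mevalonate oxidation gives rising NADPH absorbance; 0% = complete reaction with DMSO and 100% = background rate lacking mevalonate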
Numbers without * were called inactive; i = inactive; ? = inconclusive; / = no result given; + = active, no number. The list is not random: actives were taken first. Their share in the collection is about 2.4%. Unless noted, how the calls were made is not given here.

SMILES | PABP1 MLLE inh | PABP polyA inh | PHOSPHO1 inh | eIF4H inh | HMGR II inh
Clc1ccccc1-c1nnc2sc(C3COc4ccccc4O3)nn12 (configuration not stated) | -46 | i | 80* | -9 | 0
N=C1S/C(=C\c2ccco2)C(=O)N1c1ccc2c(c1)OCO2 | -11 | + | -14 | 91 | 2
O=C(CCn1cnnn1)Nc1ccc(Cl)c(Cl)c1 | 2 | i | 44 | 0 | 14*
Cc1cc(C)c(C(=O)CN2C(=O)NC3(CCCCCC3)C2=O)cc1C | 4 | i | 36 | -4 | 2
O=C(Cn1cnnn1)Nc1cccc(S(=O)(=O)N2CCCCC2)c1 | -3 | i | 13 | 19* | -10
CCN(CC)C(=O)CSc1nnc(-c2ccccc2)n1-c1ccccc1 | -98 | i | 82* | 1 | -1
Cc1nc2ccc(Nc3nc4cc(S(=O)(=O)N5CCOCC5)ccc4o3)cc2s1 | 17 | i | 92* | -4 | 1
CCOC(=O)CC1C(=O)NCCN1Cc1cccs1 (configuration not stated) | 3 | i | 64* | -6 | -4
Cn1cccc1CC(=O)N/N=C/C=C/c1ccco1 | -13 | i | -11 | 99 | -1
Cc1ccccc1C(=O)c1cccn1CC(=O)NC(C)c1ccc2c(c1)OCCO2 (configuration not stated) | -2 | i | -5 | 0 | 12*
COc1ccc(C(c2nnnn2C2CCCCC2)N2CCN(c3ccc(OC)cc3)CC2)cc1 (configuration not stated) | -6 | i | 25 | -4 | -1
CCN(CC)S(=O)(=O)c1ccc(C)c(NC(=S)Nc2cccc(S(=O)(=O)N3CCCCCC3)c2)c1 | 37* | i | -1 | -5 | -2
C=CCN(c1ccc(C(=O)NCCN2CCOCC2)cc1)S(C)(=O)=O | 13 | i | / | -3 | /
O=C(O)CNC(=O)CC1S/C(=N/N=C2\CSC(=O)N2)NC1=O (configuration not stated) | 42* | i | 9 | 14 | 4
O=C(C1CCCN(Cc2cccs2)C1)N1CCCCCC1 (configuration not stated) | -2 | i | -3 | 3 | -4
CC(Sc1ccc2c(c1)OCCO2)C(=O)Nc1ccc2c(c1)OCO2 (configuration not stated) | 22 | i | -1 | 7 | -5
C=CCN(C(=O)c1csnn1)C(C(=O)NCc1ccc(F)cc1)c1cccs1 (configuration not stated) | 10 | i | 36 | -14 | /
O=C(NC(=S)Nc1ccc(CN2CCCCC2)cc1)c1ccco1 | 36* | i | 37 | -8 | 2
O=C(CSc1nc2cc(S(=O)(=O)N3CCOCC3)ccc2o1)NC1CCCc2ccccc21 (configuration not stated) | 25 | i | 76* | -7 | 1
Cc1cc(=O)[nH]c2ccc(S(=O)(=O)NCc3ccccc3)cc12 | 7 | i | 63* | 2 | /
COc1cccc(/C=C2\SC(=S)N(CCCC(=O)Nc3cc(C)on3)C2=O)c1 | -66 | + | 33 | ? | /
O=C(CSc1nc2cc(S(=O)(=O)N3CCOCC3)ccc2o1)Nc1c(F)cccc1F | 26 | i | -164 | 6 | -7
Cc1ccc(S(=O)(=O)N2CCCC(C(=O)NCc3ccco3)C2)cc1Cl (configuration not stated) | -6 | i | 2 | -3 | 13*
Cc1ccc(-c2nnc3sc(C4COc5ccccc5O4)nn23)cc1 (configuration not stated) | -27 | i | 24 | 0 | -2
Cc1ccc(S(=O)(=O)N2CCCCC2)cc1NC(=O)Cn1cnnn1 | 3 | i | 3 | -6 | /
SMILES | PABP1 MLLE inh | PABP polyA inh | PHOSPHO1 inh | eIF4H inh | HMGR II inh
Cc1ccc(S(=O)(=O)N2CCCCC2)cc1NC(=S)NC(=O)c1ccco1 | 40* | i | 12 | -12 | /
CC(=O)C(Cc1cnc(Cl)s1)(Cc1cnc(Cl)s1)C(C)=O | 20 | i | -10 | -9 | -2
COc1ccc(/C=C2\SC(=S)N(CCCC(=O)Nc3ccccc3C(=O)O)C2=O)cc1OC | -68 | + | 15 | 57 | /
CCN(CC)S(=O)(=O)c1ccc(C)c(NC(=O)CNc2cccc(S(=O)(=O)N3CCOCC3)c2)c1 | 7 | / | / | / | /
O=C1N=C2SCCN2/C1=C\c1ccccc1Cl | 39* | i | 19 | -8 | 4
CCN(CC(=O)NCc1cccs1)C(=O)c1cccc(Cl)c1 | 4 | / | / | / | /
Cc1cccc(NC(=O)CSc2ccc(-c3ccccn3)nn2)c1C | 0 | i | -16 | -9 | 5
CCN(CC)C(=O)CSc1nnc2sc3ccccc3n12 | -61 | i | 62* | 0 | -3
CCOC(=O)C1=CC[C@H]2c3c(c4ccccc4n3C)C(=O)C1N2C(=O)OC(C)(C)C | 6 | / | / | / | /
Cc1cccc(NC(=O)CCn2cnnn2)c1 | 10 | i | 1 | -4 | -8
